# Measured values taken from PMC5540273 (PLoS ONE, 2017).
# Test system: SLK
# Conditions: concentration: 1 μM, replicates: in singlicate; n = 1
# 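Also: KINOMEscan kinase panel screen.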
row,SMILES,%Inh
1,CC(=O)Nc1nc2cnc(Nc3cc(NC(=O)c4cccc(CCC#N)c4)ccc3C)nc2s1,14%
2,Cc1nnc(-c2ccc3occ(-c4ccc(S(C)=O)cc4)c3c2)[nH]1 (stereo not shown),50%
3,Cc1ccc(NC(=O)Nc2cccc(Cl)c2)cc1-c1ccc(C(=O)Nc2ccncc2)cc1 [GSK1398468],6%
4,COc1ccc(Nc2nccc(-c3cccc(NC(=O)c4cc5cc(F)ccc5[nH]4)c3)n2)cc1 [GSK1229782],29%
5,COc1cccc(-c2cc(-c3c[nH]nc3-c3ccccn3)ccn2)c1 [GW680338],0%
6,Fc1cc(Cl)ccc1Nc1ccnc2cc(-c3ccc(CN4CCCCC4)o3)ccc12 [GW560116],0%
7,O=C(Nc1ccc2c(c1)OCO2)NC1CCN(c2ccnc(Nc3ccc(F)cc3)n2)C1 (stereo not shown) [GSK1379724],10%
8,O=C(Nc1ccccc1)Nc1cccc(Oc2ccc3nccn3n2)c1,12%
9,Cn1ccc2ncnc(Oc3ccc(NC(=O)Nc4ccccc4)cc3)c21,22%
10,Cc1ccc(-c2cc(-c3c[nH]nc3-c3ccccn3)ccn2)cc1 [GW684088],0%
11,O=C(O)COc1ncnc2cc(-c3ccc4[nH]ncc4c3)sc12,0%
12,C[C@@H]1CCCCN1c1cc(-c2ccc3c(N)n[nH]c3c2)nc(N)n1 [GSK2258759],0%
13,COc1cc(Nc2nccc(N3CCC(NC(=O)Nc4cc(C)ccc4C)C3)n2)cc(OC)c1OC (stereo not shown) [GSK1379762],23%
14,Nc1nc(-c2nccs2)c(-c2ccnc3ccccc23)s1 [GW693542],9%
15,Cn1cncc1-c1ccc2ncnc(Nc3ccc(OCc4ccccc4)cc3)c2c1 [GW320571],19%
16,Cc1cccc(-c2nc(Nc3ccc4[nH]ncc4c3)c3ccccc3n2)n1 [GW857175],16%
17,O=C1NC(=O)C(N2CCc3ccccc32)=C1c1ccccc1Cl [SB-373598],29%
18,O=C(Nc1n[nH]c2nc(-c3nccs3)c(Br)cc12)C1CC1 [SB-742251],0%

row,SMILES,%Inh
1,CCCc1ccc(S(=O)(=O)NC2CCN(c3ccnc(Nc4ccc(F)cc4)n3)C2)cc1 (stereo not shown) [GSK1379715],0%
2,Fc1cccc(COc2nnc(-c3ccc4c(c3)CCO4)o2)c1,0%
3,CS(=O)(=O)c1ccc(-c2c(-c3ncn[nH]3)sc(N3CCOCC3)c2C#N)cc1,3%
4,COc1ccc(CNC(=O)NC2CCN(c3ccnc(Nc4cc(OC)c(OC)c(OC)c4)n3)C2)cc1 (stereo not shown) [GSK1379748],0%
5,O=c1cc(N2CCOCC2)nc2n(Cc3cccc(Cl)c3Cl)ccn12 [GSK2286295],17%
6,Cc1ccccc1-n1cnc2c(N)ncnc21 [SKF-97510],100%
7,Cc1cccc(-c2nc(-c3ccc(S(C)(=O)=O)cc3)sc2-c2ccnc(NCCc3ccccc3)c2)c1,7%
8,Cc1cccc(-c2nc(C)cc(Nc3ccncc3)n2)n1 [GSK257997],42%
9,Cc1cc(-c2ccc3c(c2)CC[C@@H](N[C@@H](C)c2ccccc2)C3)cnc1N.Cl [GW412617],29%
10,Cc1ccc(NC(=O)Nc2cc(C(C)(C)C)nn2-c2ccccc2)cc1 [GSK1014915],44%
11,COc1cc2ncn(-c3cc(OCC4CCCO4)c(C(N)=O)s3)c2cc1OC (stereo not shown) [GSK204607],96.3%
12,COc1cccc(NC(=O)NC2CCN(c3ccnc(Nc4ccc(F)cc4)n3)C2)c1 (stereo not shown) [GSK1379721],0%
13,CC1=C(C(=O)Nc2cc3cn[nH]c3cc2F)C(c2ccc(C(F)(F)F)cc2)CC(=O)N1 (stereo not shown) [GSK429286],1%
14,COc1ccc(C2=C(Nc3cccc(C(=O)O)c3)C(=O)NC2=O)cc1 [SB-390765],7%
15,COc1cc2ncnc(Nc3ccc4nc(-c5ccccc5)[nH]c4c3)c2cc1OC.Cl [GW282450],30%
16,CN1C(=O)C(Nc2ccc(Cl)c(C(=O)O)c2)=C(c2ccc(Cl)cc2)C1=O [SB-404290],13%
17,Cl.NC(=O)c1cccc(Nc2nccc(Nc3ccc(Oc4cccc(Cl)c4)c(Cl)c3)n2)c1 [GW659008],32%

# Test system: T1, SNARK
# T1 construct: gene NUAK2
# Conditions: concentration: 1 μM, replicates: in singlicate; n = 1
row,SMILES,%Inh
1,CC(=O)Nc1nc2cnc(Nc3cc(NC(=O)c4cccc(CCC#N)c4)ccc3C)nc2s1,9%
2,Cc1nnc(-c2ccc3occ(-c4ccc(S(C)=O)cc4)c3c2)[nH]1 (stereo not shown),11%
3,Cc1ccc(NC(=O)Nc2cccc(Cl)c2)cc1-c1ccc(C(=O)Nc2ccncc2)cc1 [GSK1398468],0%
4,COc1ccc(Nc2nccc(-c3cccc(NC(=O)c4cc5cc(F)ccc5[nH]4)c3)n2)cc1 [GSK1229782],33%
5,COc1cccc(-c2cc(-c3c[nH]nc3-c3ccccn3)ccn2)c1 [GW680338],11%
6,Fc1cc(Cl)ccc1Nc1ccnc2cc(-c3ccc(CN4CCCCC4)o3)ccc12 [GW560116],0%
7,O=C(Nc1ccc2c(c1)OCO2)NC1CCN(c2ccnc(Nc3ccc(F)cc3)n2)C1 (stereo not shown) [GSK1379724],0%
8,O=C(Nc1ccccc1)Nc1cccc(Oc2ccc3nccn3n2)c1,0%
9,Cn1ccc2ncnc(Oc3ccc(NC(=O)Nc4ccccc4)cc3)c21,19%
10,Cc1ccc(-c2cc(-c3c[nH]nc3-c3ccccn3)ccn2)cc1 [GW684088],0%
11,O=C(O)COc1ncnc2cc(-c3ccc4[nH]ncc4c3)sc12,13%
12,C[C@@H]1CCCCN1c1cc(-c2ccc3c(N)n[nH]c3c2)nc(N)n1 [GSK2258759],2%
13,COc1cc(Nc2nccc(N3CCC(NC(=O)Nc4cc(C)ccc4C)C3)n2)cc(OC)c1OC (stereo not shown) [GSK1379762],23%
14,Nc1nc(-c2nccs2)c(-c2ccnc3ccccc23)s1 [GW693542],8%
15,Cn1cncc1-c1ccc2ncnc(Nc3ccc(OCc4ccccc4)cc3)c2c1 [GW320571],0%
16,Cc1cccc(-c2nc(Nc3ccc4[nH]ncc4c3)c3ccccc3n2)n1 [GW857175],15%
17,O=C1NC(=O)C(N2CCc3ccccc32)=C1c1ccccc1Cl [SB-373598],11%
18,O=C(Nc1n[nH]c2nc(-c3nccs3)c(Br)cc12)C1CC1 [SB-742251],0%

row,SMILES,%Inh
1,CCCc1ccc(S(=O)(=O)NC2CCN(c3ccnc(Nc4ccc(F)cc4)n3)C2)cc1 (stereo not shown) [GSK1379715],0%
2,Fc1cccc(COc2nnc(-c3ccc4c(c3)CCO4)o2)c1,0%
3,CS(=O)(=O)c1ccc(-c2c(-c3ncn[nH]3)sc(N3CCOCC3)c2C#N)cc1,0%
4,COc1ccc(CNC(=O)NC2CCN(c3ccnc(Nc4cc(OC)c(OC)c(OC)c4)n3)C2)cc1 (stereo not shown) [GSK1379748],25%
5,O=c1cc(N2CCOCC2)nc2n(Cc3cccc(Cl)c3Cl)ccn12 [GSK2286295],0%
6,Cc1ccccc1-n1cnc2c(N)ncnc21 [SKF-97510],0%
7,Cc1cccc(-c2nc(-c3ccc(S(C)(=O)=O)cc3)sc2-c2ccnc(NCCc3ccccc3)c2)c1,0%
8,Cc1cccc(-c2nc(C)cc(Nc3ccncc3)n2)n1 [GSK257997],4%
9,Cc1cc(-c2ccc3c(c2)CC[C@@H](N[C@@H](C)c2ccccc2)C3)cnc1N.Cl [GW412617],8%
10,Cc1ccc(NC(=O)Nc2cc(C(C)(C)C)nn2-c2ccccc2)cc1 [GSK1014915],0%
11,COc1cc2ncn(-c3cc(OCC4CCCO4)c(C(N)=O)s3)c2cc1OC (stereo not shown) [GSK204607],39%
12,COc1cccc(NC(=O)NC2CCN(c3ccnc(Nc4ccc(F)cc4)n3)C2)c1 (stereo not shown) [GSK1379721],0%
13,CC1=C(C(=O)Nc2cc3cn[nH]c3cc2F)C(c2ccc(C(F)(F)F)cc2)CC(=O)N1 (stereo not shown) [GSK429286],80%
14,COc1ccc(C2=C(Nc3cccc(C(=O)O)c3)C(=O)NC2=O)cc1 [SB-390765],8%
15,COc1cc2ncnc(Nc3ccc4nc(-c5ccccc5)[nH]c4c3)c2cc1OC.Cl [GW282450],0%
16,CN1C(=O)C(Nc2ccc(Cl)c(C(=O)O)c2)=C(c2ccc(Cl)cc2)C1=O [SB-404290],8%
17,Cl.NC(=O)c1cccc(Nc2nccc(Nc3ccc(Oc4cccc(Cl)c4)c(Cl)c3)n2)c1 [GW659008],0%
